Reference: PubChem BioAssay AID623868 (Vanderbilt High Throughput Screening Facility, 2012)
Screen size: about 2,100 compounds; about 760 (36%) were called active. The list is a sample of the results. A number with no mark means an inactive call.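 How the source made its calls: active means thallium-flux fluorescence traces judged by eye to show enhanced or reduced glutamate response, manual score 1 or -1, so both directions (some results past the limit were not filed as active); inactive means the rest, including fluorescent or raised-baseline compounds.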

Assay: thallium influx changes without GIRK channels – cell-based, HEK-293 rmGlu8, no GIRK, thallium flux, counter-screen for GIRK activator project, confirmation (AID 623868);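 further: extra codes mark interference with 3 for fluorescent and 4 for baseline rise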
Conditions: thallium flux fluorescence, at 10 µM, actives lie on both sides, codes: 1 enhancer, -1 blocker, 0 none, thallium stimulus containing EC20 glutamate

Question: For CC(=O)c1sc(NC(=O)c2cc(-c3ccccc3)nn2-c2ccccc2)nc1C, which manual score is on record?
Answer: Its manual score is 0.

Question: For O=C(CCc1nc(-c2ccccc2F)no1)NCCN1CCN(Cc2ccccc2)CC1, which manual score is on record?
Answer: Its manual score is 0.

Question: For S=c1[nH]nc(-c2ccco2)n1/N=C/c1cccc(Cl)c1Cl, which manual score is on record?
Answer: Its manual score is 1 (active).

Question: With O=C(Nc1nc(=O)c2ccccc2s1)c1ccc(Cl)cc1 as the compound, how does the manual score read?
Answer: The manual score was 1 (active).

Question: For O=C(C1CCN(S(=O)(=O)c2cccc3cccnc23)CC1)N1CC=C(c2ccccc2)CC1, which manual score is on record?
Answer: The manual score was -1 (active).

Question: For O=C(Nc1nnc(-c2ccccc2Cl)o1)c1ccc(S(=O)(=O)N2CCCCCC2)cc1, which manual score is on record?
Answer: Its manual score is 1 (active).

Question: Which manual score does the source give for CC(c1ccc(F)cc1)n1c(-c2ccc3ccccc3n2)n[nH]c1=S (stereo not drawn) here?
Answer: The manual score was 1 (active).

Question: For CCOC(=O)CSc1nc(C)c2cc(OC)ccc2n1, which manual score is on record?
Answer: Its manual score is 0.

Question: With O=C(NCCCN1CCN(c2cccc(Cl)c2)CC1)c1cccc(N2CCCC2=O)c1 as the compound, how does the manual score read?
Answer: The manual score was 0.

Question: With O=C(c1ccccc1CCc1ccccc1)N1CCN(c2ccccn2)CC1 as the compound, how does the manual score read?
Answer: The manual score was 0.

Question: For S=c1[nH]nc(CSCc2ccc(Cl)cc2Cl)n1-c1ccccc1, which manual score is on record?
Answer: Its manual score is 0.

Question: Which manual score does the source give for CN(C)/C=C/C(=O)/C=C/c1cn(-c2ncc(C(F)(F)F)cc2Cl)c2ccccc12 here?
Answer: The manual score was 0.

Question: With O=C(Nc1ncc(Br)s1)C(Cc1ccccc1)n1cccc1 (stereo not drawn) as the compound, how does the manual score read?
Answer: The manual score was 1 (active).

Question: For CCSc1nnc(NC(=O)C(Cc2ccccc2)n2cccc2)s1 (stereo not drawn), which manual score is on record?
Answer: Its manual score is 0.

Question: For O=C(NC(=S)Nc1ccccc1N1CCCC1)c1ccccc1[N+](=O)[O-], which manual score is on record?
Answer: Its manual score is 1 (active).

Question: For COc1ccc(-c2nnc(NC(=O)c3ccc(S(=O)(=O)N4CCc5ccccc5C4)cc3)o2)cc1, which manual score is on record?
Answer: The manual score was 1 (active).

Question: With CCOC(=O)c1sc2ncnc(NCc3ccco3)c2c1C as the compound, how does the manual score read?
Answer: The manual score was 1 (active).

Question: With O=c1c2ccccc2nc(-c2cccc(Cl)c2)n1O as the compound, how does the manual score read?
Answer: The manual score was 1 (active).

Question: For O=C(NC(=S)Nc1ccc2c(c1)OCCO2)c1ccccc1, which manual score is on record?
Answer: Its manual score is 1 (active).

Question: Which manual score does the source give for Cc1ccc(NCC(=O)Nc2cccc(S(=O)(=O)N(C)C)c2)c(Cl)c1 here?
Answer: Its manual score is 0.

Question: With Cc1cccc(OCC(O)CN2C(C)(C)CC(O)CC2(C)C)c1 (stereo not drawn) as the compound, how does the manual score read?
Answer: Its manual score is 0.

Question: Which manual score does the source give for O=C(NC(=S)N1CCN(Cc2ccc3c(c2)OCO3)CC1)c1ccc(Cl)cc1 here?
Answer: Its manual score is 1 (active).

Question: Which manual score does the source give for COC(=O)c1ccc(NC(=O)CSc2nnc(COc3ccccc3)n2C)cc1 here?
Answer: The manual score was 3.

Question: Which manual score does the source give for O=c1c2cccnc2[nH]c(=S)n1CCCN1CCN(c2ccc(F)cc2)CC1 here?
Answer: The manual score was 1 (active).

Question: With CCC(C(=O)OCC(=O)Nc1ccc(Cl)c(S(=O)(=O)N(C)C)c1)c1ccccc1 (stereo not drawn) as the compound, how does the manual score read?
Answer: Its manual score is 0.

Question: With CCc1cc2cccc(C)c2nc1SCC(=O)c1ccc(NC(C)=O)cc1 as the compound, how does the manual score read?
Answer: The manual score was 1 (active).

Question: Which manual score does the source give for CC(C)C1Cc2c(sc3c2c(=O)n(Cc2ccccc2)c2nncn32)CO1 (stereo not drawn) here?
Answer: Its manual score is -0.5.

Question: Which manual score does the source give for CCc1ccc2c(c1)c(N=NC1=NC(=O)CS1)c(O)n2C here?
Answer: Its manual score is 1 (active).

Question: With CC(C)c1ccccc1NC(=O)COC(=O)/C=C/c1cccc([N+](=O)[O-])c1 as the compound, how does the manual score read?
Answer: The manual score was 0.

Question: With CCc1ccc(/C=C/C(=O)C2C(=O)c3ccccc3C2=O)cc1 as the compound, how does the manual score read?
Answer: Its manual score is 1 (active).

Question: For O=C(Nc1ccc2oc(-c3ccncc3)nc2c1)c1c(F)c(F)c(F)c(F)c1F, which manual score is on record?
Answer: The manual score was 0.

Question: For CCC(C)n1c(=S)[nH]c2c(sc3ccc([N+](=O)[O-])cc32)c1=O (stereo not drawn), which manual score is on record?
Answer: The manual score was 1 (active).

Question: For O=C(c1cc(-c2ccccc2)on1)N1CCCC1, which manual score is on record?
Answer: The manual score was 0.

Question: For CCn1nc(C(=O)OCC(=O)c2c[nH]c3ccccc23)c2ccccc2c1=O, which manual score is on record?
Answer: The manual score was -1 (active).

Question: With CCCOc1cccc(OCCSc2nc(C)cc(=O)[nH]2)c1 as the compound, how does the manual score read?
Answer: Its manual score is 0.

Question: For CCn1c(SCC(N)=O)nc2c(c1=O)C1(CCCC1)Cc1ccccc1-2, which manual score is on record?
Answer: Its manual score is 0.

Question: Which manual score does the source give for COc1ccc(OC)c(C2C(C(=O)c3cc4ccccc4o3)=C(O)C(=O)N2c2cc(C)on2)c1 (stereo not drawn) here?
Answer: Its manual score is -1 (active).

Question: Which manual score does the source give for O=C1/C(=C\c2ccccn2)SC(=S)N1Nc1ncc(C(F)(F)F)cc1Cl here?
Answer: The manual score was 0.

Question: For Cc1onc(-c2ccccc2)c1C(=O)NC(=S)Nc1sc2c(c1C#N)CCCC2, which manual score is on record?
Answer: The manual score was 1 (active).

Question: Which manual score does the source give for Cc1ccccc1Cn1c(=N)n(CC(=O)c2ccco2)c2ccccc21 here?
Answer: Its manual score is 0.

Question: With CSc1cccc(NC(=O)CN(c2ccc(C)cc2C)S(C)(=O)=O)c1 as the compound, how does the manual score read?
Answer: Its manual score is 0.

Question: With CCOc1ccccc1Cn1c(=O)oc2ccc(C)cc21 as the compound, how does the manual score read?
Answer: Its manual score is 0.

Question: For COc1ccccc1NC(=O)c1cc(C(=O)Nc2ccccc2OC)cc(N2C(=O)CCC2=O)c1, which manual score is on record?
Answer: Its manual score is 0.

Question: Which manual score does the source give for CC(=O)c1c(N2CCCC2)[nH]c(-c2ccccc2)nc1=S here?
Answer: The manual score was 1 (active).

Question: With COc1cc(OC)c(-c2c3cc(O)c(=O)cc-3oc3cc(O)c(O)cc23)cc1OC as the compound, how does the manual score read?
Answer: Its manual score is 3.

Question: Which manual score does the source give for CCOC(=O)c1c(NC(=O)CSc2nnc(Cc3csc(N)n3)n2C)sc(C)c1C here?
Answer: Its manual score is -1 (active).

Question: Which manual score does the source give for O=C(Nc1cc(Cl)ccc1Oc1ccccc1)c1ccccc1F here?
Answer: Its manual score is 0.

Question: With O=C(CSc1nc(CCC2CCCC2)nc2ccccc12)NCc1ccc2c(c1)OCO2 as the compound, how does the manual score read?
Answer: The manual score was 0.5.

Question: Which manual score does the source give for Cc1onc(-c2ccccc2)c1C(=O)NNC(=S)NC(=O)c1ccc(Br)cc1 here?
Answer: Its manual score is 1 (active).

Question: Which manual score does the source give for O=C(c1ccccc1)N1CCCc2ccccc21 here?
Answer: Its manual score is 0.

Question: With CCCN(CCC)C(=S)NC(=O)c1ccc(-c2ccccc2)cc1 as the compound, how does the manual score read?
Answer: Its manual score is 1 (active).

Question: With Cc1cc(C)c(-n2c(C)cc(/C=C3/NC(=O)NC3=O)c2C)c(C)c1 as the compound, how does the manual score read?
Answer: Its manual score is 0.

Question: Which manual score does the source give for COc1cccc(-c2cc(C(=O)NC3CCCC3)no2)c1 here?
Answer: The manual score was 0.

Question: With CCOC(=O)c1cccc(NC(=O)CSc2nnc(-c3cccnc3)n2C)c1 as the compound, how does the manual score read?
Answer: The manual score was -1 (active).

Question: With COC(=O)c1ccc(C(=O)OC)c(NC(=O)CSc2nc(-c3ccco3)cc(C(F)(F)F)n2)c1 as the compound, how does the manual score read?
Answer: The manual score was 0.

Question: With CN(C)CCNC(=O)c1cc2c(s1)-c1ccccc1OC2 as the compound, how does the manual score read?
Answer: Its manual score is 0.

Question: Which manual score does the source give for COC(=O)c1onc(C(=O)c2ccccc2)c1C(=O)OC here?
Answer: The manual score was -1 (active).

Question: Which manual score does the source give for CC1(C)Cc2c(ccc3ccccc23)-c2nnc(-c3cccnc3)n21 here?
Answer: Its manual score is 0.

Question: With CCCC(=O)n1nc(-c2ccccc2)nc1N as the compound, how does the manual score read?
Answer: Its manual score is 0.

Question: With CC(C)(C)c1ccc(C(=O)NC(=S)Nc2nc3c(s2)CCCC3)cc1 as the compound, how does the manual score read?
Answer: Its manual score is 1 (active).

Question: With COc1ccc(Nc2nc(-c3cccc([N+](=O)[O-])c3)nc3ccccc23)cc1 as the compound, how does the manual score read?
Answer: Its manual score is 0.

Question: With CC(C)(C)C(=O)Nc1nc2c(s1)COc1ccccc1-2 as the compound, how does the manual score read?
Answer: The manual score was -0.5.

Question: Which manual score does the source give for Cc1cccc(NC(=O)NC(=S)NC(=O)c2ccccc2)c1 here?
Answer: Its manual score is 1 (active).

Question: Which manual score does the source give for CCc1cccc(CC)c1-n1c(SCC(=O)N2CCc3ccccc3C2)nnc1-c1cccnc1 here?
Answer: Its manual score is 0.

Question: Which manual score does the source give for CC(C)N(C(=O)CN(C#N)c1nc(N(C)C)nc(N(C)C)n1)c1ccccc1 here?
Answer: The manual score was 0.

Question: For COc1ccc(C(=O)NC(=S)NNC(=O)CCc2ccccc2)cc1, which manual score is on record?
Answer: Its manual score is 1 (active).

Question: For O=C(NC1CC1)c1ccc(CSCc2cccc(F)c2)o1, which manual score is on record?
Answer: Its manual score is 0.

Question: For COCCNC(=O)CCCCCn1c(=S)[nH]c2ccccc2c1=O, which manual score is on record?
Answer: The manual score was 0.

Question: With CCCCn1c(-c2csc3c2CCCC3)n[nH]c1=S as the compound, how does the manual score read?
Answer: Its manual score is 0.

Question: For O=c1c(-c2ccccc2)nc(-c2ccccc2)cn1O, which manual score is on record?
Answer: Its manual score is 1 (active).

Question: With COc1ccc(C(=O)Nc2ccc(Oc3ncnc4sc(-c5ccccc5)cc34)cc2)cc1OC as the compound, how does the manual score read?
Answer: Its manual score is 0.

Question: Which manual score does the source give for CCOc1ccccc1NC(=O)CSc1nnc(-c2ccccn2)n1Cc1ccco1 here?
Answer: Its manual score is -1 (active).

Question: Which manual score does the source give for CCn1c(N)c(C(=O)NCc2ccco2)sc1=S here?
Answer: The manual score was 0.
